# Screens from PubChem.
# LASV entry inh = qHTS for Inhibitors of binding or entry into cells for Lassa Virus | Lassa virus pseudotype entry inhibition, cell reporter | Potency, µM (highest dose often 37.9 µM), for inactives: at the highest dose activity change, negative = inhibition, actives largely listed as inhibitors | 300,000 tested, 1.2% active; calls by dose curve; tested in HEK293 cells; also: potency is read from the fitted curve at half-maximal effect; nearly all actives have a fitted effect of over 50% in size
# Pf growth 96h = Primary qHTS for delayed death inhibitors of the malarial parasite plastid, 96 hour incubation | P. falciparum luciferase reporter growth, 96 h | Potency, µM (top dose mostly 28.7 µM), for inactives: at the top dose activity change, negative = inhibition, usual class: inhibitors | 320,000 tested, 6.9% active | AID 504834, 2011; also: potency is read from the fitted curve at half-maximal effect
#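 96 h incubation, 37 C, 5% CO2, of luciferase-reporter P. falciparum-infected RBCs (2% hematocrit, 0.05% parasitemia final) with test compounds; endpoint luminescence.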
# HCMV inh = qHTS Assay for inhibitors of the human cytomegalovirus (HCMV). HFF cells, HCMV-luciferase reporter, 72 h; hits give low values. activity change, negative = inhibition, % at 57.5 µM. 410,000 tested, 4.5% active. AID 1259415, 2018; in the data active = activity change below about -60%; inconclusive = no clear call, values can overlap the other calls; inactive = above about -39%
#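 Luciferase read-out from HCMV-luciferase-infected HFFs (MOI 1 PFU/cell) 72 h post infection at 37C; compounds added after 16 h cell attachment; activity normalized between buffer-only basal and Salinomycin (10uM) inhibitor controls.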
# HCV inhibitor = qHTS Assay for Inhibitors of Hepatitis C Virus (HCV). Huh7.5.1 HCVcc-Cre infection, luciferase reporter, 44 h. 340,000 tested, 3.4% active. AID 651820, 2012. Potency, µM (doses to about 41.8 µM), inactives show at the highest dose activity change, negative = inhibition, hits mostly inhibitors; also: potency is read from the fitted curve at half-maximal effect
#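 Cells seeded at 1,000/well and cultured 4 h, then compounds added followed by HCVcc-Cre virus (~0.5 moi). After 44 h further culture, luciferase substrate was added, plates held 15 min at room temperature, and luminescence read for 15 sec.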
# Marburg entry inh = qHTS for inhibitors of binding or entry into cells for Marburg Virus; 300,000 tested, 1.8% active; AID 540276, 2011; Marburg virus pseudotyped entry inhibition, cell reporter; Potency, µM (highest dose often 37.8 µM), for inactives: top-dose activity change, negative = inhibition, most hits filed as inhibitors; calls by dose curve; tested in HEK293 cells; also: potency is read from the fitted curve at half-maximal effect
# Pf growth 48h = Primary qHTS for delayed death inhibitors of the malarial parasite plastid, 48 hour incubation. Potency, µM (series often up to 28.7 µM), for inactives: at the highest dose activity change, negative = inhibition, actives largely listed as inhibitors. P. falciparum luciferase growth in erythrocytes, 48 h. AID 504832, 2011. 310,000 tested, 5.9% active; also: potency is read from the fitted curve at half-maximal effect
#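 Luciferase-expressing P. falciparum in infected erythrocytes (2% hematocrit, 0.1% parasitemia final) in RPMI 1640/0.5% Albumax were exposed to compound for 48 hours at 37 C, 5% CO2; growth read as luminescence.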
# Numbers without * were called inactive; ? = inconclusive; . = no result given; [ ] = remark or other dose. This is a sample that favours compounds with a hit; in the whole collection about 14% have one here. Unless noted, calls follow the shape of the dose curve; as a rule, active = well fitted inhibition curve with a large enough effect; inconclusive = small, poorly fitted or top-dose-only effect, or another doubt; inactive = no such curve, though single readings can be large or run the other way. % is scaled to controls: 0 for no effect and ±100 for the full control effect.
SMILES,LASV entry inh,Pf growth 96h,HCMV inh,HCV inhibitor,Marburg entry inh,Pf growth 48h
COC(=O)N/N=C/c1c(C)c(C(=O)c2ccc(F)cc2)n2ccccc12,?,?,-25,?,?,-20%
CCOC(=O)c1c(-c2ccccc2)oc2ccc(OCC(O)CNCCN(C)C)cc12 (stereo not drawn),?,?,-8,?,?,2.1µM*
CC(NC(=O)c1ccc([N+](=O)[O-])cc1Cl)C1CC2CCC1C2 (stereo not drawn),-7%,?,96,5%,9%[46.1 µM],-26%
c1ccc(-c2cn3c4c(sc3n2)CCCC4)cc1,?,-16%,?,-8%,1.1µM*,-15%
Cc1ccc(S(=O)(=O)N2C[C@H]3C(=O)C[C@@H](c4cccc(Cl)c4)N(S(=O)(=O)c4ccc(C)cc4)[C@H]3C[C@H]2c2cccc(Cl)c2)cc1,.,.,-38,.,.,.
CN(C)c1ccc(SC#N)cc1,-6%,2.9µM*,-2,13%,22%,6.6µM*
CCN(CC)c1ccc(NC(=O)c2sc3ccccc3c2Cl)cc1,-24%[46.1 µM],.,31,.,.,.
COc1cccc(CN(C)CC(=O)Nc2cccc(C(F)(F)F)c2)c1OC,-20%,?,-31,10µM*,-12%[46.1 µM],?
COc1ccc(CNCCC(c2ccc(OC(C)C)cc2)c2ccccc2OC)cc1 (stereo not drawn),.,?,-99*,?,.,?
N#Cc1cccc(C(Br)S(=O)(=O)c2ccccc2)c1 (stereo not drawn),.,.,-91*,.,.,.
CCCCc1nn2c(=O)cc(COC(=O)c3cccc(NC(=O)c4cccc(Cl)c4)c3)nc2s1,22%[46.1 µM],.,18,.,.,.
CCCCc1c(-c2ccccc2OC)ncn1CCc1ccccc1OC,.,.,-68*,.,.,.
Oc1c(C(Nc2ccccn2)c2cccnc2)cc(Cl)c2cccnc12 (stereo not drawn),?,90%,2,?,?,4.7µM*
NC1=NC(=O)/C(=C/c2ccccc2OS(=O)(=O)c2ccccc2)S1,-15%,-3%,-19,?,4%,10µM*
CC(C)NC(=O)c1ccccc1NC(=O)/C=C/c1ccc([N+](=O)[O-])cc1,24%,0%,9,11µM*,-8%,30%
COc1ccccc1C(CCNCc1ccc(N(C)C)cc1)c1ccc(OC(C)C)cc1 (stereo not drawn),.,13µM*,-101*,?,.,8.3µM*
OCCN(Cc1ccccc1)Cc1nc(CC2CC2)no1,1%[46.1 µM],1.7µM*,1,11%,-2%[46.1 µM],4%
CCN1CCN(c2cc(C)c3cc(NC(=S)N4CCCC4)ccc3n2)CC1,?,0%,-33,-26%,?,-11%
Cc1ccc(C(=O)C[n+]2ccc(Cc3ccccc3)cc2)cc1,?,8.3µM*,-88*,?,?,?
Fc1cccc(COc2ccccc2CNc2ccccc2)c1,1%,-23%,-10,?,?,-18%
Clc1ccc2nnnc(-c3ccccc3)c2c1,10µM*,?,-102*,4.5µM*,6.5µM*,?
COc1ccc(CN(C)C(=O)c2ccc(NC(=O)CC3SC(N4CCCC4)=NC3=O)cc2)c(OC)c1 (stereo not drawn),-4%,?,3,-29%,-1%[46.1 µM],?
CC(=O)Nc1ccc(Nc2nc(C)c([N+](=O)[O-])c(N(C)c3ccccc3)n2)cc1,?,?,?,18µM*,-16%,?
OC(Cn1ccnc1)c1ccc(Cl)cc1Cl (stereo not drawn),14%,9.3µM*,-2,9%,17%,10µM*
CCOc1ccc(-c2nnc3sc(COc4ccc(Cl)cc4)nn23)cc1,-23%,27%,-12,19%,-1%[46.1 µM],12%
SMILES,LASV entry inh,Pf growth 96h,HCMV inh,HCV inhibitor,Marburg entry inh,Pf growth 48h
CCN1C(=O)N(S(=O)(=O)c2ccc(C)cc2)C(c2ccccc2)C(C(=O)OC)=C1C (stereo not drawn),.,.,.,.,17%[14.2 µM],.
COc1cc(NC(=O)CSCC(=O)Nc2cccc(C(F)(F)F)c2)c(Cl)cc1Cl,-27%,12µM*,16,-17%,?,?
CCN(CC)CCn1c2c(c(SCC(=O)Nc3nc(C)cs3)nc1=O)CCC2,-15%,?,-11,13%,?,-2%
CCc1cccc(NC(=O)COC(=O)/C=C/c2cccs2)c1,6%[46.1 µM],22%,13,7%,13%,31%
Cc1cc(CNC(=O)c2ccc3c(c2)OCO3)c2ccccc2n1,.,34%,?,?,.,5%
Cc1onc(-c2ccccc2Cl)c1C(=O)NC(=S)NCCc1ccccc1,?,33%,-34,10%,-11%,-20%
CC(=O)Nc1ccc2nc3c(=O)[nH]c(=O)[nH]c3nc2c1,-5%[46.1 µM],.,.,.,7%[46.1 µM],.
OCCN1CCN(c2ncnc3ccc(Br)cc23)CC1,.,?,-78*,0%,.,.
CC1CN(c2ccc(Cl)cc2)c2nc3c(c(=O)[nH]c(=O)n3C)n2C1 (stereo not drawn),.,3%,-23,5%,.,-2%
CN(Cc1ccccc1)C(=O)CN1C(=O)NC2(CCCc3sccc32)C1=O (stereo not drawn),.,.,-3,.,.,.
O=C(c1ccc2oc(Cc3ccc(Cl)cc3)nc2c1)N1CC[C@H](O)C1,7%[46.1 µM],7%,-29,18%,12%[46.1 µM],-11%
CCN1CCN(c2ccc(S(=O)(=O)N3CCCCC3)cc2NC(=O)CC(C)c2ccccc2)CC1 (stereo not drawn),?,?,-17,-10%,?,9.3µM*
Cc1cccc(OCC(=O)NC(=S)N2CCCc3ccccc32)c1,23%,9.3µM*,5,5%,15%,?
C[n+]1cccc2ccc3c(c21)OC(N)=C(C#N)C3c1ccccc1 (stereo not drawn),-15%,7.4µM*,-22,2%,-7%[46.1 µM],3.7µM*
CCN(CC)CCNC(=O)c1cc(S(=O)(=O)N2CCc3ccccc32)cn1C,.,11%,56,-7%,.,-10%
CCCNS(=O)(=O)c1ccc2nc(NC(=O)c3ccc(F)cc3)sc2c1,4%[46.1 µM],.,-12,.,.,.
Fc1ccccc1NC(=S)NNc1ncc(C(F)(F)F)cc1Cl,?,-87%,-39,?,7.9µM*,.
Nc1c(N=Nc2ccc(-c3ccc(N=Nc4cc(S(=O)(=O)O)c5ccccc5c4N)cc3)cc2)cc(S(=O)(=O)O)c2ccccc12,?,1%,.,.,14µM*,-3%
CCc1ccccc1S(=O)(=O)Cc1ccc(C(=O)NCCc2ccc(Cl)cc2)o1,?,.,-36,.,-28%[46.1 µM],.
Cc1ccc(-n2nc3c(N4CCC(C(=O)NCc5ccccc5Cl)CC4)nnc(C)c3c2C)cc1,-15%[46.1 µM],.,-28,.,.,.
